# According to the OligoGym collection:
# Target: DHPS
# Assay: pooled miR-30 sensor sort-seq; sequence = guide strand
# Conditions: shRNA
# Further: reference of the scale not given here.
row,Sequence,sensor-assay potency score (higher = more potent)
1,TTGCTGTACAGCGCGCCCGAAG,-1.67
2,TAATACACGGACTCTGGGTTGT,-0.152
3,ATTGACTTGCTGTACAGCGCGC,-0.633
4,TGTGTTGATGTAAACAGCGTAG,-0.876

# Target: DHX35
# Assay: as above
# Conditions: shRNA
row,Sequence,sensor-assay potency score (higher = more potent)
1,TAACACAAAACAGCGCACGAGT,-0.967
2,TAAGGGTTGTAAACAACCGTTG,-0.768
3,TAGATAAAAGATATCCACCGGA,-0.104
4,TAGACTGAGGCAACTTGTCAAA,-1.05
5,TTCATTCGTAGAGACATGCTTG,0.0862
6,TTGTAAACAACCGTTGTCCCAG,-0.562
